Some test systems named below: HT29 colon; SNB-75 CNS; SNB-19 CNS; U251 CNS; PC-3 prostate; SK-MEL-5 melanoma; UACC-62 melanoma; LOX IMVI melanoma; SK-MEL-28 melanoma; SK-MEL-2 melanoma.
Holding throughout (experiment): NCI-60 one-dose screen, 48 h (100 = growth as untreated, 0 = no growth, -100 = all killed)
Holding throughout (settings): 10 µM

This is part of a sample that, as a whole, favours compounds with a hit. Of some 83,000 tested, about 20% had one in any assay.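 Plates (96-well) were seeded with cells, treated with compound at one concentration, and incubated for 48 hours before percent growth was determined.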 Unmarked numbers belong to inactive results. The source made the active and inactive calls. Rule for the calls: active = growth percent below 10; inactive = the rest.

Turning to `Cc1ccc(-c2n[nH]c(=O)c3noc(-c4ccc(C)cc4)c23)cc1`, the growth is 6.9% (active) in the assay with HT29 colon; -15% (active) in the assay on SNB-75 CNS; 56% with SNB-19 CNS; 27.7% in the assay with U251 CNS; 28% with PC-3 prostate; 15.9% with SK-MEL-5 melanoma. In addition, the growth in the assay on UACC-62 melanoma was 28.6%; with LOX IMVI melanoma, 44%; in the assay on SK-MEL-28 melanoma it was 52%; in the assay with SK-MEL-2 melanoma, 9.04% (active).

With `COc1ccc(-c2cc(-c3cccc(NS(C)(=O)=O)c3)nc(N)c2C#N)cc1`, the growth in the assay on HT29 colon is 8.45% (active); with SNB-75 CNS, -6.31% (active); in the assay with SNB-19 CNS, 42.1%; in the assay on U251 CNS, 28.5%; in the assay with PC-3 prostate it was 9.4% (active); with SK-MEL-5 melanoma it was 13.6%. The growth is 39.9% with UACC-62 melanoma, 44.8% with LOX IMVI melanoma, 66% in the assay on SK-MEL-28 melanoma and 49.8% with SK-MEL-2 melanoma.

Take `CC(=O)N(C)c1ccc(Nc2ccc(Nc3ccc(N(C)C(C)=O)cc3)c3c2C(=O)c2ccccc2C3=O)cc1`: the growth with HT29 colon is 68.6%; in the assay on SNB-75 CNS, 73.9%; with SNB-19 CNS, 88.4%; in the assay on U251 CNS, 77.3%; with PC-3 prostate it was 38.3%; in the assay on SK-MEL-5 melanoma it was 79%. In addition, the growth in the assay on UACC-62 melanoma was 88.8%; in the assay on LOX IMVI melanoma, 55%; in the assay on SK-MEL-28 melanoma, 106%; in the assay on SK-MEL-2 melanoma, 82.8%.

As for `O=C(O)c1ccc(Cl)cc1Nc1ccc(F)cc1`, the growth was 101% with HT29 colon; 83.6% with SNB-75 CNS; 87.1% with SNB-19 CNS; 52.3% with U251 CNS; 83.9% with PC-3 prostate; 102% with SK-MEL-5 melanoma. The growth is 92.4% with UACC-62 melanoma, 43.1% in the assay with LOX IMVI melanoma, 86.2% in the assay on SK-MEL-28 melanoma and 93.4% in the assay with SK-MEL-2 melanoma.

On to `COc1cc(NC(=O)CSc2nc3ccccc3c(=O)n2CCc2ccccc2)cc(OC)c1OC`, for which the growth with HT29 colon is 15.4%; in the assay on SNB-75 CNS, -26.7% (active); with SNB-19 CNS it was 27%; with U251 CNS it was -12.5% (active); in the assay with PC-3 prostate, 41.8%; in the assay with SK-MEL-5 melanoma, -41.9% (active). The growth in the assay on UACC-62 melanoma is 25.3%; with LOX IMVI melanoma, 30.6%; in the assay with SK-MEL-28 melanoma it was 37.5%; with SK-MEL-2 melanoma it was -2.19% (active).

`Clc1cccc(-c2nc(-c3cccs3)no2)c1`: the growth in the assay on HT29 colon was 106%; in the assay with SNB-75 CNS it was 81.5%; in the assay with SNB-19 CNS, 104%; in the assay with U251 CNS, 90.3%; in the assay on PC-3 prostate, 103%; in the assay on SK-MEL-5 melanoma it was 90.1%. The growth with UACC-62 melanoma is 89.8%; in the assay on LOX IMVI melanoma, 93.1%; in the assay on SK-MEL-28 melanoma, 115%; with SK-MEL-2 melanoma, 116%.

As to `CSc1nc(=O)n(Cc2ccc(F)cc2)c(=O)n1Cc1ccc(C)cc1`, the growth with HT29 colon is 101%; in the assay with SNB-75 CNS, 74.9%; in the assay with SNB-19 CNS, 100%; in the assay on U251 CNS it was 94.7%; in the assay on PC-3 prostate, 88.5%; in the assay with SK-MEL-5 melanoma, 107%. The growth with UACC-62 melanoma was 93.5%; in the assay with LOX IMVI melanoma, 90.9%; in the assay on SK-MEL-28 melanoma it was 108%; with SK-MEL-2 melanoma, 108%.

As to `Cc1c(Cl)cccc1NC(=O)c1sc2nc3c(cc2c1N)C(=O)CCC3`, the growth in the assay on HT29 colon is 3.09% (active); in the assay on SNB-75 CNS, 27%; in the assay with SNB-19 CNS, 45.4%; in the assay with U251 CNS, 7.51% (active); with PC-3 prostate, 21.4%; with SK-MEL-5 melanoma, 9.76% (active). Further, the growth in the assay on UACC-62 melanoma was 34.5%; in the assay with LOX IMVI melanoma, 33.3%; in the assay on SK-MEL-28 melanoma, 43.7%; with SK-MEL-2 melanoma it was 18%.

Turning to `COc1ccc(-c2nc(-c3nc4cc(Cl)c(Cl)cc4[nH]3)c3ccccn23)cc1`, the growth in the assay with HT29 colon was 51.4%; in the assay on SNB-75 CNS, -29.1% (active); in the assay with SNB-19 CNS it was 50.5%; with U251 CNS, 22.6%; in the assay with PC-3 prostate, 57%; with SK-MEL-5 melanoma it was 48.3%. Moreover, the growth in the assay on UACC-62 melanoma is 88.9%; with LOX IMVI melanoma it was 43.6%; in the assay on SK-MEL-28 melanoma, 62.2%; with SK-MEL-2 melanoma it was 58.1%.

For the molecule `COc1ccc2c(c1)O/C(=C\c1ccc([N+](=O)[O-])o1)C2=O`, the growth in the assay with HT29 colon is -33.1% (active); in the assay with SNB-75 CNS, 58.7%; in the assay with SNB-19 CNS, 59.7%; with U251 CNS, 9.08% (active); in the assay with PC-3 prostate, -2.47% (active); in the assay with SK-MEL-5 melanoma, 13%. Moreover, the growth in the assay with UACC-62 melanoma is -37.6% (active); in the assay with LOX IMVI melanoma it was -64.7% (active); with SK-MEL-28 melanoma it was 41.9%; in the assay on SK-MEL-2 melanoma, -39.4% (active).

As for `Nc1c(C(=O)Nc2cccc(Br)c2)sc2nc3c(cc12)C(O)CCC3` (stereo not given), the growth with HT29 colon is 5.13% (active); in the assay with SNB-75 CNS it was 31.2%; with SNB-19 CNS, 62.2%; in the assay on U251 CNS, 19.3%; in the assay on PC-3 prostate, 23%; with SK-MEL-5 melanoma, 31.6%. In addition, the growth was 48.9% in the assay with UACC-62 melanoma, 46.2% in the assay with LOX IMVI melanoma, 63.2% in the assay on SK-MEL-28 melanoma and 58.7% with SK-MEL-2 melanoma.

Regarding `Cc1ccc(C(=O)N2C/C(=C/c3ccc(F)cc3)C(=O)/C(=C/c3ccc(F)cc3)C2)cc1`, the growth is 74.1% in the assay with HT29 colon; 59.7% in the assay with SNB-75 CNS; 97.8% with SNB-19 CNS; 88.9% in the assay with U251 CNS; 85.2% with PC-3 prostate; 94.6% with SK-MEL-5 melanoma. In addition, the growth in the assay with UACC-62 melanoma was 86.3%; in the assay on LOX IMVI melanoma it was 54.5%; in the assay on SK-MEL-28 melanoma, 105%; with SK-MEL-2 melanoma, 84%.

As to `Cc1ccc(C(=O)N2C/C(=C/c3ccccc3)C(=O)/C(=C/c3ccccc3)C2)cc1`, the growth with HT29 colon was -17.9% (active); in the assay with SNB-75 CNS it was 67.9%; with SNB-19 CNS, 83%; with U251 CNS it was 47%; with PC-3 prostate, 65.3%; in the assay on SK-MEL-5 melanoma it was 58.9%. The growth was 76.9% with UACC-62 melanoma, -24.5% (active) in the assay with LOX IMVI melanoma, 79.8% in the assay on SK-MEL-28 melanoma and 80.2% in the assay with SK-MEL-2 melanoma.

Take `COc1ccc2c(c1)C(=O)c1c-2c(=O)n(CCCN(C)C)c2cc(OC)c(OC)cc12`: the growth in the assay on HT29 colon is 60.6%; with SNB-75 CNS, 48.9%; in the assay with SNB-19 CNS it was 59.2%; in the assay with U251 CNS, 43.8%; in the assay on PC-3 prostate, 72.2%; in the assay on SK-MEL-5 melanoma, 86.8%. Also, the growth in the assay on UACC-62 melanoma is 77%; in the assay with LOX IMVI melanoma it was 17.3%; with SK-MEL-28 melanoma, 111%; with SK-MEL-2 melanoma, 69%.

The record behind these values is PubChem BioAssay (NCI).
